This is a sample that favours compounds with a hit; in the whole collection about 1.7% have one here.
MRP resist rev – reverses drug resistance mediated by MRP; H69AR cells + 2 uM doxorubicin, CellTiter-Glo, 72 h; differential viability (reversal), % at 10 µM; 85,000 compounds, 0.04% hits; AID 602;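 active means viability drop by adding the cancer drug above about 55%, with treated viability meeting a 40% cutoff, limit read from the data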;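 further: viability without doxorubicin minus viability with 2 µM doxorubicin for each compound; larger differential means the compound sensitizes cells more to doxorubicin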
MRP-1 activ – MRP-1 activation | viability increase, % at 10 µM | H69AR cells + doxorubicin, viability rescue, CellTiter-Glo | 140,000 compounds, 0.61% hits | AID 799;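 active means viability gain under doxorubicin at or above a set limit, the compound median plus 3 SD, cut at about 4.7% in these data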;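 further: MRP-1 overexpressing cells given doxorubicin 25 µM after compound pretreatment; 18-22 h compound pretreatment then 72 h with doxorubicin before readout; 0% = doxorubicin-only wells and 100% = vehicle-treated cells without doxorubicin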
GALR2 blocker – blocks the human galanin receptor 2; GALR2-expressing cells, antagonist mode; inhibition, % at 4 µM; 140,000 compounds, 0.39% hits; in the data active means inhibition above about 27%;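 further: cells stimulated with galanin 1-16 at roughly its EC80; 0% = agonist challenge control and 100% = basal control without agonist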
Target sequence (O43603 whole entry, looked up): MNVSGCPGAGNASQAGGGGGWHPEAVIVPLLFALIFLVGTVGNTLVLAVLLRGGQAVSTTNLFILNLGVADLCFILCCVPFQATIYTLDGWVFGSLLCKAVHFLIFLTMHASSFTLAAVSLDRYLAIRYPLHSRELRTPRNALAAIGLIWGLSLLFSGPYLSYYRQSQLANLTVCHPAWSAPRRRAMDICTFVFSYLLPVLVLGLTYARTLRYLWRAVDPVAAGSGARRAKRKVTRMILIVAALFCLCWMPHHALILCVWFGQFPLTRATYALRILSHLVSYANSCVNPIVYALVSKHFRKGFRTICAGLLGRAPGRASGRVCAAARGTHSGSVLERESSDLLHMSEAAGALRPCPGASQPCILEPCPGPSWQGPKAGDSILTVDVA
GALR2 agonist – activates the human galanin receptor 2. 140,000 compounds, 0.48% hits. GALR2-expressing cells, agonist activation read-out. O43603. activation, % (test concentration not listed). AID 803; in the data active means activation above about 5%, passing the limit was not always enough;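 further: 0% = vehicle buffer wells and 100% = reference agonist at full effect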
S1P2 ag – activates the human S1P2 receptor. O95136. S1P2-expressing cell line, agonist reporter read-out. activation, % at 4.5 µM. 97,000 compounds, 0.46% hits; in the data active means activation above about 16%;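 further: 0% = vehicle low control and 100% = maximal reference agonist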
S1P2 antag – blocks the human S1P2 receptor; O95136; 97,000 compounds, 0.21% hits; inhibition, % at 5 µM; cell-based S1P2 antagonist assay, inhibition at 5 uM; in the data active means inhibition above about 45%;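 further: CRE beta-lactamase reporter cells expressing human S1P2 stimulated with S1P; 0% = agonist at EC80 alone and 100% = agonist plus reference antagonist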
The depositor's hits bear a star; nt = no result given.

SMILES	MRP resist rev	MRP-1 activ	GALR2 blocker	GALR2 agonist	S1P2 ag	S1P2 antag
CCOC(=O)C1=C(C)NC(SCC(=O)Nc2nc(C)cs2)=C(C#N)C1c1cccs1 (configuration not stated)	-20	-3	-9	22*	20*	-21
Cc1[nH]c(=S)sc1Cc1ccc(F)cc1	nt	-1	0	-2	nt	nt
O=C(CN1CCOCC1)Nc1ncc(Cc2cccc(Cl)c2Cl)s1	nt	-1	7	-2	nt	nt
COc1ccc2c(c1)O[C@@H](c1cccc(C(F)(F)F)c1)[C@H](OC(=O)NCCc1ccc(OC)c(OC)c1)C2=O	nt	3	-2	-2	nt	nt
COc1ccc(Cl)cc1-c1nc(-c2ccc(NC(=O)c3cccs3)cc2)no1	nt	-5	10	0	nt	nt
CN(C)c1cccc2c(C=C(C#N)C#N)ccc(N(C)C)c12	nt	-2	11	-2	nt	nt
COc1cccc(CNC(=O)CCNC(=O)Cn2ccc3ccccc3c2=O)c1	nt	-1	10	0	-2	-4
CCCC12CN3CCN(CC(C3)/C1=N\NC(=O)c1ccc(C(C)(C)C)cc1)C2	nt	-1	3	-2	nt	nt
Cn1cc(Cl)c(C(=O)OCC(=O)Nc2nc(-c3ccc(Br)cc3)cs2)n1	-6	0	-6	-1	-4	-6
Cc1cccc(N2CN(Cc3ccco3)CNC2=S)c1C	nt	-3	4	-2	nt	nt
O=C1OCCN1C(=O)[C@H]1[C@H](c2ccc(F)cc2)C(c2ccc(F)cc2)=NN1c1ccccc1	nt	-3	6	1	nt	nt
CCOC(=O)c1cc(NC(=O)Nc2nccs2)c(C)nc1C	nt	-1	7	-1	nt	nt
Cc1cccc(N2CCN(c3cc(C)nc4nnnn34)CC2C)c1 (configuration not stated)	9	0	7	5.4*	nt	nt
O=C(N/N=C\c1cc(Br)ccc1O)c1ccc(S(=O)(=O)N2CCCCC2)cc1	nt	3	22	6.1*	nt	nt
COc1ccccc1/C=C/C=N/n1c(C2CCCCC2)n[nH]c1=S	nt	4.8*	-11	1	nt	nt
CC(=O)c1nn(-c2cccc(Br)c2)cc1C(=O)c1ccccc1	nt	0	-13	0	-2	2
O=C(NCC1CCCO1)C(=O)NCC(c1ccco1)N1CCN(c2ccccc2F)CC1 (configuration not stated)	nt	-1	-1	-1	nt	nt
O=C(Cc1cccc2ccccc12)N/N=C/c1ccc(Sc2nc3ccccc3s2)o1	nt	-4	-13	0	-7	8
COP(=O)(OC)c1nc(-c2ccccc2)oc1NCc1ccccc1	nt	-2	4	0	nt	nt
CS(=O)(=O)c1nc(-c2cccs2)cc(C(F)(F)F)n1	0	-5	38*	2	-1	29
COc1ccc(NC(=O)CC2C(=O)N(c3ccc(F)cc3)C(=S)N2NC(=O)c2ccc(Cl)cc2)cc1 (configuration not stated)	nt	4.8*	-3	0	nt	nt
COc1cc2c(cc1OC)-c1cc(OCc3ccccc3Cl)nc(=O)n1CC2	7	0	-1	1	29*	-51
Brc1ccc(OCc2nnc3n2CCC3)cc1	nt	7.0*	-1	0	nt	nt
Cc1nn(Cc2ccccc2)c(C)c1NC(=O)c1cccs1	nt	0	-15	0	nt	nt
COc1ccc(OC)c2[nH]c(=O)c(CCNC(=O)c3ccc(Br)o3)cc12	-4	4.7*	11	-1	-3	-8
SMILES	MRP resist rev	MRP-1 activ	GALR2 blocker	GALR2 agonist	S1P2 ag	S1P2 antag
Cc1ccc(-c2noc(C3CCCN(S(=O)(=O)c4ccc5ccccc5c4)C3)n2)o1 (configuration not stated)	-38	7.3*	-5	-4	-5	4
CCN(CC)c1ccc(/C=N/N(c2ccccc2)c2ccccc2)c(O)c1	nt	2	9	0	nt	nt
C=CCN(C(=O)Nc1ccc(Cl)cc1)C1CC(=O)N(c2ccc(OC)cc2)C1=O (configuration not stated)	1	6.6*	-9	0	-3	-3
Cc1ccc(NC(=O)CCC(=O)N/N=C/c2cccs2)cc1C	nt	7.2*	9	-2	nt	nt
Cc1cc(C)n2c(Br)c(CSc3nc4ccccc4o3)nc2n1	-6	-3	-5	-1	17*	-37
COc1ccc(NC(=O)c2cncc(Br)c2)cc1S(=O)(=O)N1CCCCC1	nt	-3	2	-2	nt	nt
CNc1oc(-c2ccccc2Cl)nc1P(=O)(c1ccccc1)c1ccccc1	nt	4.7*	-4	0	nt	nt
CC(C)(C)OC(=O)[C@H]1[C@H](c2ccc([N+](=O)[O-])cc2)C2(C(=O)c3ccccc3C2=O)C2c3ccccc3C=NN21 (some centres not stated)	nt	1	-9	-2	nt	nt
OC1(c2cccc(C(F)(F)F)c2)CCN(c2ncnc3c2[nH]c2ccc(F)cc23)CC1	0	-6	11	0	-16	49*
O=C(c1cc(NC(=O)C23CC4CC(CC(C4)C2)C3)cc(NC(=O)C23CC4CC(CC(C4)C2)C3)c1)N1CCCCC1	-1	-4	13	-2	-11	74*
Nn1c(SC/C=C/c2ccccc2)nnc1-c1ccco1	13	-3	1	-1	-9	2
CCOC(=O)c1csc(NC(=O)Nc2cccc(Cl)c2)n1	nt	-1	1	3	nt	nt
Cc1c(C(=O)Nc2nnc(C(F)(F)F)s2)oc2ccccc12	-20	8.9*	nt	nt	nt	nt
CC(C)(C)c1ccc(CSc2nnc(-c3ccccn3)n2Cc2ccco2)cc1	nt	-2	-6	-2	32*	1
CCOC(=O)N1CCC(Nc2c(OCC)c(=O)c2=O)CC1	6	0	1	-3	-2	3
COc1ccccc1-c1nnc(N(C)C(=O)C2CCCO2)s1 (configuration not stated)	15	-1	-5	-2	-5	16
COC(=O)c1ccc2nc(C)c(C)nc2c1	nt	-2	-9	-2	-5	-1
COc1ccc(CSC2=NCCN2)cc1Cl	5	9.7*	6	-1	-5	3
O=C1CCCC(=O)C1=C1SCCS1	nt	0	2	0	nt	nt
CCOc1ccccc1N(CC(=O)OC)S(=O)(=O)c1ccccc1	2	-1	1	-2	-8	20
Cc1nn(Cc2ccccc2)c(C)c1NC(=O)c1cc(-c2cccs2)on1	2	4.8*	8	-2	-1	19
NC(=O)c1ccc(NC(=O)C2CCCO2)cc1 (configuration not stated)	-3	0	-2	-3	219*	6
N=c1c(S(=O)(=O)c2ccc(Cl)cc2)cc2c(=O)n3ccccc3nc2n1CCN1CCOCC1	-8	-3	-1	8.3*	nt	nt
COCCNC(=O)c1c(N)n(CCC2=CCCCC2)c2nc3ccccc3nc12	nt	-2	-14	19*	26*	-51
COCCC(=O)NNS(=O)(=O)c1ccc(Cl)cc1	nt	0	-1	-1	nt	nt
COC(=O)c1ccc2c(c1)C(C)(C)C(/C=C/c1ccc(O)cc1)=[N+]2C	nt	-2	25	6.8*	6	37

Screening results: PubChem, several laboratories
